# Measured values: PubChem BioAssay (Tox21)
# Where “and” joins values, the source holds several entries; their conditions need not be identical. Identical values can stand only once. Inconclusive results are not listed. Entries that show only a call come without a potency. Some compounds were tested as several samples or in several runs, with calls that do not always agree. Calls of active or inactive are those of the source. Unless noted, the call rests on the fitted dose curve; in most records, active means well fitted curve in the direction sought with a large enough effect in the repeat runs; inconclusive means weak or mixed curves; inactive means no such curve, though single readings can be large; an effect the other way counts as inactive or inconclusive.
# Legend:
# [1] = target: Thyrotropin receptor (Homo sapiens) (UniProt P16473); assay: qHTS assay to identify small molecule agonists of the thyroid stimulating hormone receptor (TSHR) signaling pathway (AID 1224843; calls by dose curve; further: nearly all actives have a fitted effect of over 45% in size)
# Chain of Thyrotropin receptor (Homo sapiens) (P16473 whole entry, looked up): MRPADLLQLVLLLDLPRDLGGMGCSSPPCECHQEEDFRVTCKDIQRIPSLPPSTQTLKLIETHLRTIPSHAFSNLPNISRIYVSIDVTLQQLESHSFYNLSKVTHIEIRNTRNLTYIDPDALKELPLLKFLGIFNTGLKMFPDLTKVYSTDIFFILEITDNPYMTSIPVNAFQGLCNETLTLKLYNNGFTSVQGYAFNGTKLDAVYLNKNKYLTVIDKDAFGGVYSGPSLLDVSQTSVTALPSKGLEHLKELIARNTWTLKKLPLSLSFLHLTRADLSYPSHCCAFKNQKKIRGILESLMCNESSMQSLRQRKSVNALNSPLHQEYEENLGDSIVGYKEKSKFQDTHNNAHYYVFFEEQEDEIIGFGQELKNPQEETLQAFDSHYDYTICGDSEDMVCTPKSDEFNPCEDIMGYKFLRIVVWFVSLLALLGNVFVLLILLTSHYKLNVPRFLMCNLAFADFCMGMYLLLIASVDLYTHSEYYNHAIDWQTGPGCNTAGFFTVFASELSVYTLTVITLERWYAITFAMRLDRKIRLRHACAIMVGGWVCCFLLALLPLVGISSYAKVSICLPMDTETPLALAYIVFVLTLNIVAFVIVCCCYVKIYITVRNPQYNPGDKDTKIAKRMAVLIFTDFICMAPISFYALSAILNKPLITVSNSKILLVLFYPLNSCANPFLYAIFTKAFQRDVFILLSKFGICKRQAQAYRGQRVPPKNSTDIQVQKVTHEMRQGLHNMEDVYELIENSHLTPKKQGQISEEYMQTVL
# Summary of the method: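 A cell-based cAMP HTRF format was run in TSHR-transfected HEK293 cells, 800 per well. Treatment: 30 min, room temperature. Detection: 1 h with labelled cAMP and anti-cAMP cryptate. Concentration-response over 15 points, three replicates.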
# [2] = qHTS assay to identify small molecule agonists of the hypoxia (HIF-1) signaling pathway - cell viability counter screen (AID 1224844; calls by dose curve; further: nearly all actives have a fitted effect of over 50% in size; further: potency means the concentration at half of the fitted maximal effect)
# Summary of the method: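 Same wells as the HIF-1 reporter screen; ME-180 cells carrying HRE-bla, 17 hr treatment at 37C; CellTiter-Glo luminescence read after 30 min at room temperature.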
# [3] = qHTS assay to identify small molecule agonists of H2AX (AID 1224845; active means well fitted activation curve with a large enough effect in the signal ratio in the repeat runs, not every such curve was filed as active; the % refers to the signal ratio; further: potency means the concentration at half of the fitted maximal effect)
# Summary of the method: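 Phospho-H2AX Ser139 measured by HTRF (ex 320 nm; em 665 and 620 nm) after 24 hr antibody incubation. Compounds, 15 concentrations, 0.76% DMSO, were applied to CHO-K1 cells for 3hr at 37C before lysis.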
# [4] = qHTS assay to identify small molecule agonists of H2AX - cell viability counter screen (AID 1224847; calls by dose curve; further: nearly all actives have a fitted effect of over 30% in size; further: potency means the concentration at half of the fitted maximal effect)
# Summary of the method: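 Counter-screen for viability: CellTiter-Glo ATP luminescence read after 3 h compound treatment (15-point titration, 0.76% DMSO final) of CHO-K1 cells at 37C, with 30 min room-temperature reagent incubation.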
# [5] = qHTS RealTime-Glo MT Cell Viability Assay in HepG2 cells - 24 hour (AID 1224867); further: nearly all actives have a fitted effect of over 50% in size; further: potency means the concentration at half of the fitted maximal effect
# Summary of the method: (§1)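 Real-time, nonlytic viability: 600 HepG2 cells/well mixed with NanoLuc enzyme plus prosubstrate; 5 h settle, compound (DMSO) added by pintool; luminescence monitored over 40 h at 37 C.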
# [6] = qHTS RealTime-Glo MT Cell Viability Assay in HEK293 cells - 32 hour (AID 1224868); further: nearly all actives have a fitted effect of over 50% in size; further: potency means the concentration at half of the fitted maximal effect
# Summary of the method: (§2)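 Cells + reagent dispensed (600 cells/well, HEK293) → 5 h at 37 C/5% CO2 → 23 nL compound in DMSO pinned → 40 h at 37 C → luminescence read at 0, 8, 16, 24, 32, 40 h.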
# [7] = A CellTox Green Cytotoxicity Assay to monitor cytotoxicity in HEK293 cells - 0 hour (AID 1224869); further: nearly all actives have a fitted effect of over 50% in size
# Summary of the method: (§3)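 Homogeneous no-lysis format: HEK293 cell suspension mixed with CellTox Green reagent, seeded, incubated 5 h at 37 C/5% CO2, then dosed by pintool with compound in DMSO.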
# [8] = qHTS RealTime-Glo MT Cell Viability Assay in HepG2 cells - 40 hour (AID 1224870); further: nearly all actives have a fitted effect of over 50% in size; further: potency means the concentration at half of the fitted maximal effect
# Summary of the method: (§4)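 Real-time viability: cells seeded at 600 per well together with NanoLuc and cell-permeant prosubstrate, compounds added after 5 h incubation. Luminescence tracked at 0, 8, 16, 24, 32 and 40 h of exposure.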
# [9] = A CellTox Green Cytotoxicity Assay to monitor cytotoxicity in HEK293 cells - 40 hour (AID 1224871); further: nearly all actives have a fitted effect of over 45% in size; further: potency means the concentration at half of the fitted maximal effect
# Summary of the method: as §3
# [10] = qHTS RealTime-Glo MT Cell Viability Assay in HEK293 cells - 16 hour (AID 1224872); further: nearly all actives have a fitted effect of over 50% in size; further: potency means the concentration at half of the fitted maximal effect
# Summary of the method: as §2
# [11] = qHTS RealTime-Glo MT Cell Viability Assay in HepG2 cells - 8 hour (AID 1224873); further: nearly all actives have a fitted effect of over 55% in size; further: potency means the concentration at half of the fitted maximal effect
# Summary of the method: as §4
# [12] = qHTS RealTime-Glo MT Cell Viability Assay in HEK293 cells - 40 hour (AID 1224874); conditions: RealTime-Glo luminescence; max response: stronger effect = lower value; further: nearly all actives have a fitted effect of over 50% in size; further: potency means the concentration at half of the fitted maximal effect
# Summary of the method: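 Measured as luminescence from the same continuously cultured HEK293 wells at successive time points (0, 8, 16, 24, 32, 40 h) after compound addition. Reagent present from seeding; dosing at 5 h; incubation 37 C.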
# [13] = A CellTox Green Cytotoxicity Assay to monitor cytotoxicity in HepG2 cells - 16 hour (AID 1224876); further: nearly all actives have a fitted effect of over 45% in size; further: potency means the concentration at half of the fitted maximal effect
# Summary of the method: (§5)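 Fluorescent DNA-binding dye, 600 HepG2 cells/well, 5 h preincubation then compound in DMSO; same plates read at 0–40 h, 37 C.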
# [14] = qHTS RealTime-Glo MT Cell Viability Assay in HepG2 cells - 32 hour (AID 1224877); further: nearly all actives have a fitted effect of over 55% in size; further: potency means the concentration at half of the fitted maximal effect
# Summary of the method: as §1
# [15] = A CellTox Green Cytotoxicity Assay to monitor cytotoxicity in HepG2 cells - 24 hour (AID 1224878); further: nearly all actives have a fitted effect of over 45% in size; further: potency means the concentration at half of the fitted maximal effect
# Summary of the method: as §5
# [16] = A CellTox Green Cytotoxicity Assay to monitor cytotoxicity in HepG2 cells - 40 hour (AID 1224879); further: nearly all actives have a fitted effect of over 40% in size; further: potency means the concentration at half of the fitted maximal effect
# Summary of the method: as §5
# [17] = qHTS assay to identify small molecule antagonists of the estrogen related receptor (ERR) signaling pathway from Tox21 library (AID 1224848); further: nearly all actives have a fitted effect of over 50% in size
# Summary of the method: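 ERR cell line, 2,000 cells/well. 6 h settle, then compound (DMSO) added; 18 h at 37 C; ONE-Glo luminescence after 30 min RT.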
# [18] = qHTS assay to identify small molecule agonists of the estrogen related receptor (ERR) signaling pathway from Tox21 library (AID 1224849; calls by dose curve; further: nearly all actives have a fitted effect of over 15% in size); conditions: ERR reporter cell line, ONE-Glo luciferase, 18 h
# Summary of the method: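 Reporter cells (ERR, NTP source) treated with Tox21 10K compounds 18 h, 37 C. Readout: ONE-Glo luminescence, 30 min RT.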
# [19] = A CellTox Green Cytotoxicity Assay to monitor cytotoxicity in HEK293 cells - 24 hour (AID 1224875); further: nearly all actives have a fitted effect of over 45% in size; further: potency means the concentration at half of the fitted maximal effect
# Summary of the method: as §3
# [20] = qHTS assay to identify small molecule agonists of the hypoxia (HIF-1) signaling pathway (AID 1224846; active means well fitted activation curve with a large enough effect in the signal ratio in the repeat runs, not every such curve was filed as active; the % refers to the signal ratio)
# Summary of the method: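 In ME-180 cells bearing an HRE-bla construct, 17 h treatment with DMSO-dissolved compounds at 37C was followed by CCF4-AM loading to quantify reporter induction.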
structure (smiles),measurement,setting,value
O=C1NC(=O)C(c2ccccc2)(c2ccccc2)N1,Potency,[1],inactive
same,Potency,[2],inactive
same,Potency,[3],inactive
same,Potency,[4],inactive
same,Potency,[5],inactive
same,Potency,[6],inactive
same,Potency,[7],inactive
same,Potency,[8],inactive
same,Potency,[9],inactive and 16.9 µM (active)
same,Potency,[10],inactive
same,Potency,[11],inactive
same,max response,[12],-30.3% (inactive) and -21% (inactive)
same,Potency,[13],inactive and 23.9 µM (active)
same,Potency,[14],inactive
same,Potency,[15],inactive and 23.9 µM (active)
same,Potency,[16],inactive and 23.9 µM (active)
O=C(Nc1ncc([N+](=O)[O-])s1)c1cccs1,Potency,[1],inactive
same,Potency,[2],inactive
same,Potency,[3],inactive
same,Potency,[4],24.7 µM (active)
same,Potency,[17],inactive
same,"activity change, positive = activation",[18]; at 42.5 µM (top of the series),14.6% (active)
same,Potency,[5],inactive
same,Potency,[6],inactive
same,Potency,[7],inactive
same,Potency,[8],inactive
same,Potency,[9],inactive
same,Potency,[10],inactive
same,Potency,[11],inactive
same,max response,[12],-20.9% (inactive)
same,Potency,[19],inactive
same,Potency,[13],inactive
same,Potency,[14],inactive
same,Potency,[15],inactive
same,Potency,[16],inactive
CC/C(=C(\c1ccccc1)c1ccc(OCCN(C)C)cc1)c1ccccc1,Potency,[1],inactive
same,Potency,[2],24.8 µM (active) [middle of 4 runs]
same,Potency,[3],50.5 µM (active)
same,Potency,[4],80.7 µM (active) [middle of 5 runs]
same,Potency,[5],38.9 µM (active) [middle of 4 runs]
same,Potency,[6],22.1 µM (active) [middle of 5 runs]
same,Potency,[7],inactive
same,Potency,[8],24.5 µM (active) [middle of 4 runs]
same,Potency,[9],24.7 µM (active) [middle of 5 runs]
same,Potency,[10],34.6 µM (active) [middle of 5 runs]
same,Potency,[11],54.9 µM (active) and 19.7 µM (active) and 43.6 µM (active)
same,Potency,[12],22.1 µM (active) [middle of 5 runs]
same,Potency,[19],35 µM (active) [middle of 5 runs]
same,Potency,[13],54.9 µM (active) [middle of 4 runs]
same,Potency,[14],30.9 µM (active) [middle of 4 runs]
same,Potency,[15],48.9 µM (active) [middle of 5 runs]
same,Potency,[16],43.6 µM (active) [middle of 5 runs]
CC(C)c1c(C(=O)Nc2ccccc2)c(-c2ccccc2)c(-c2ccc(F)cc2)n1CC[C@@H](O)C[C@@H](O)CC(=O)O,Potency,[1],inactive
same,Potency,[2],inactive
same,outcome,[20],inactive
same,Potency,[4],inactive
same,Potency,[5],inactive
same,Potency,[6],inactive
same,Potency,[7],inactive
same,Potency,[8],inactive
same,Potency,[9],inactive
same,Potency,[10],inactive
same,Potency,[11],inactive
same,max response,[12],-21% (inactive)
same,Potency,[19],inactive
same,Potency,[13],inactive
same,Potency,[14],inactive
same,Potency,[15],2.98 µM (active) and 45.8 µM (active) and 4.77 µM (active)
same,Potency,[16],4.21 µM (active) and 5.13 µM (active) and 7.56 µM (active)
O=C(O)c1ccccc1,Potency,[1],inactive
same,Potency,[2],inactive
same,Potency,[3],inactive
same,outcome,[20],inactive
same,Potency,[4],inactive
same,Potency,[5],inactive
same,Potency,[6],inactive
same,Potency,[7],inactive
same,Potency,[8],inactive
same,Potency,[9],inactive
same,Potency,[10],inactive
same,Potency,[11],inactive
same,Potency,[19],inactive
same,Potency,[13],inactive
same,Potency,[14],inactive
same,Potency,[15],inactive
same,Potency,[16],inactive
CNNCc1ccc(C(=O)NC(C)C)cc1,Potency,[1],inactive
same,Potency,[2],inactive
same,Potency,[3],inactive
same,outcome,[20],inactive
same,Potency,[4],inactive
same,Potency,[5],inactive
same,Potency,[6],inactive
same,Potency,[7],inactive
same,Potency,[8],inactive
same,Potency,[9],inactive
same,Potency,[10],inactive
same,Potency,[11],inactive
same,max response,[12],2.93% (inactive) and 2.31% (inactive) and 7.98% (inactive)
same,Potency,[19],inactive
same,Potency,[13],inactive
same,Potency,[14],inactive
same,Potency,[15],inactive
same,Potency,[16],24.5 µM (active) and 15.5 µM (active) and 23.9 µM (active)
C=CCc1ccc(O)c(OC)c1,Potency,[1],inactive
same,Potency,[2],inactive
same,outcome,[20],inactive
same,Potency,[4],inactive
same,Potency,[5],inactive
same,Potency,[6],inactive
same,Potency,[7],inactive
same,Potency,[8],inactive
same,Potency,[9],inactive
same,Potency,[10],inactive
same,Potency,[11],inactive
same,max response,[12],-1.8% (inactive) and -13.4% (inactive) and 5.2% (inactive)
same,Potency,[19],inactive
same,Potency,[13],inactive
same,Potency,[14],inactive
same,Potency,[15],inactive
same,Potency,[16],inactive
CCN(CC)C(=O)c1cccc(C)c1,Potency,[1],inactive
same,Potency,[2],inactive
same,outcome,[20],inactive
same,Potency,[4],inactive
same,Potency,[17],inactive
same,"activity change, positive = activation",[18]; at 42.5 µM (top of the series),5.47% (inactive)
same,"activity change, positive = activation",[18]; at 92.4 µM (top of the series),0.249% (inactive) and -23.9% (inactive)
same,Potency,[5],inactive
same,Potency,[6],inactive
same,Potency,[7],inactive
same,Potency,[8],inactive
same,Potency,[9],inactive
same,Potency,[10],inactive
same,Potency,[11],inactive
same,max response,[12],-1.16% (inactive) and -0.892% (inactive) and 2.65% (inactive)
same,Potency,[19],inactive
same,Potency,[13],inactive
same,Potency,[14],inactive
same,Potency,[15],inactive
same,Potency,[16],inactive
CC(=O)CCC(=O)O,Potency,[1],inactive
same,Potency,[2],inactive
same,Potency,[3],inactive
same,outcome,[20],inactive
same,Potency,[4],inactive
same,Potency,[5],inactive
same,Potency,[6],inactive
same,Potency,[7],inactive
same,Potency,[8],inactive
same,Potency,[9],inactive
same,Potency,[10],inactive
same,Potency,[11],inactive
same,max response,[12],-1.85% (inactive) and 3.92% (inactive) and 7.17% (inactive)
same,Potency,[19],inactive
same,Potency,[13],inactive
same,Potency,[14],inactive
same,Potency,[15],inactive
same,Potency,[16],inactive
Cc1ncc([N+](=O)[O-])n1C,Potency,[1],inactive
same,Potency,[2],inactive
same,outcome,[20],inactive
same,Potency,[4],inactive
same,Potency,[17],inactive
same,"activity change, positive = activation",[18]; at 42.5 µM (top of the series),5.13% (inactive)
same,"activity change, positive = activation",[18]; at 92.4 µM (top of the series),5.9% (inactive) and -0.499% (inactive)
same,Potency,[5],inactive
same,Potency,[6],inactive
same,Potency,[7],inactive
same,Potency,[8],inactive
same,Potency,[9],inactive
same,Potency,[10],inactive
same,Potency,[11],inactive
same,max response,[12],6.42% (inactive) and -0.882% (inactive) and 0.401% (inactive)
same,Potency,[19],inactive
same,Potency,[13],inactive
same,Potency,[14],inactive
same,Potency,[15],inactive
same,Potency,[16],inactive
